Measured values from PMC7819943, “Rice protein-binding microarrays: a tool to detect cis-acting elements near promoter regions in rice”.
Over roughly 35,000 sequences, “fluorescence intensity (a.u.)” has its median near 10,000; the highest 2% begin near 52,000. The sample as a whole holds a higher share of the highest values than the screen did.

These sequences were tested against T1, OsWOX13 (Oryza sativa, UniProt Q5QMM3 1-267) (assay: protein-binding microarray (RPBM); PBS, 2% BSA, 51.3 ng/ul salmon testes DNA, 50 uM zinc acetate, 200 nM TF, 25 C, 1 h; high values mean tight binding). Conditions: protein: recombinant; tags: N-terminal polyhistidine and DsRed monomer fusion (pET32a); label: CyDye5-dUTP incorporated in the synthesized complementary strand; 3' TTTTT single-stranded linker to array surface; dsDNA, one strand shown.
T1 sequence: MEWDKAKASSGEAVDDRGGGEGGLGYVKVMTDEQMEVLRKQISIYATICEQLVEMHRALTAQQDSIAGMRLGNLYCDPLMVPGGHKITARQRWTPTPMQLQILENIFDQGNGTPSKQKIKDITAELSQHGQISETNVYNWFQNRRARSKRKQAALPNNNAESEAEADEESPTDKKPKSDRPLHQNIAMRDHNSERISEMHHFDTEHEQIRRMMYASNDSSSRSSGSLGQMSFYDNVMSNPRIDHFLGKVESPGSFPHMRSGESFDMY
How it was run: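 In PBS with 2% BSA, salmon testes DNA and 50 µM zinc acetate, 200 nM protein was incubated on a custom Agilent array at 25 °C for 1 h and then washed off. The array had been made double-stranded by primer extension with Cy5-dUTP and blocked with 2% BSA. The proteins were transcription factors fused N-terminally to polyhistidine and DsRed, expressed in E. coli BL21-CodonPlus and purified on Ni–NTA. The binding signal is per-feature fluorescence intensity (arbitrary units) from an Axon 4000B scanner.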

**Q.** How did the binding signal turn out when “TTAATTTACCGGATTCAATATTCCATATTTAGAAGTCACCCGGAGTCACCTAGTGCAG” was run?
**A.** Its binding signal is 3350 fluorescence intensity (a.u.).

**Q.** With “CATGACATCGTCATTGACCGTGTCATCGTCAAGATGGATGCGGAGTCACCTAGTGCAG” as the sequence, how does the binding signal read?
**A.** Its binding signal is 4420 fluorescence intensity (a.u.).

**Q.** For “AATAAAAGATTATCATATCTAAATAGAAGATATACCATCTCGGAGTCACCTAGTGCAG”, which binding signal is on record?
**A.** The binding signal was 4160 fluorescence intensity (a.u.).

**Q.** Which binding signal does the source give for “AAACCAATTTCAATTACCAATTACTCCCTAATATTAGCTACGGAGTCACCTAGTGCAG” here?
**A.** The binding signal was 18900 fluorescence intensity (a.u.).

**Q.** For “GATCAAAAGAAATTTGCCAAATTTACTGCTTTGTGATGGGCGGAGTCACCTAGTGCAG”, which binding signal is on record?
**A.** Its binding signal is 3610 fluorescence intensity (a.u.).

**Q.** “CATTAATTAAACTAACCCATCCATTGATTGATTATCAGTGCGGAGTCACCTAGTGCAG” was tested. Which binding signal did it give?
**A.** The binding signal was 63500 fluorescence intensity (a.u.).

**Q.** “TTATGATTTTCATATAAATCAAATGGGACTTTAATTAATCCGGAGTCACCTAGTGCAG” was tested. Which binding signal did it give?
**A.** The binding signal was 11500 fluorescence intensity (a.u.).

**Q.** Which binding signal does the source give for “CTAATTATAAACCTTAATCAGCTAAAATCCTAACCCATCACGGAGTCACCTAGTGCAG” here?
**A.** Its binding signal is 3290 fluorescence intensity (a.u.).

**Q.** For “CATCAACATATAATTGATTAAATATTAATTATAACAAACTCGGAGTCACCTAGTGCAG”, which binding signal is on record?
**A.** The binding signal was 45700 fluorescence intensity (a.u.).

**Q.** Which binding signal does the source give for “ATCACCGACTAATTAATTAATTAATTAATCATCCTTGATTCGGAGTCACCTAGTGCAG” here?
**A.** Its binding signal is 38800 fluorescence intensity (a.u.).

**Q.** Which binding signal does the source give for “GCTCTGATTAATTTCAAACTTCGATTATGGACTAGTCAACCGGAGTCACCTAGTGCAG” here?
**A.** The binding signal was 53400 fluorescence intensity (a.u.).

**Q.** Which binding signal does the source give for “ATGGACTAATTATGCTCAAAAGATTCGTCTCACGATTTACCGGAGTCACCTAGTGCAG” here?
**A.** The binding signal was 16800 fluorescence intensity (a.u.).

**Q.** How did the binding signal turn out when “TGTTAACTAATTAAATACCCATTATCAAACATTTAATTGACGGAGTCACCTAGTGCAG” was run?
**A.** The binding signal was 22900 fluorescence intensity (a.u.).

**Q.** “ATTGATTTTATTAAGTAACTGTGTGCTAATTAATTGTTCACGGAGTCACCTAGTGCAG” was tested. Which binding signal did it give?
**A.** Its binding signal is 28300 fluorescence intensity (a.u.).

**Q.** Which binding signal does the source give for “TGACCTAATTAATTATTTAACTAATAATAATTAGTGATTACGGAGTCACCTAGTGCAG” here?
**A.** Its binding signal is 44500 fluorescence intensity (a.u.).

**Q.** How did the binding signal turn out when “GATAAGTGATTGATTAACTACTAATTTAATTATCACTGTGCGGAGTCACCTAGTGCAG” was run?
**A.** The binding signal was 63300 fluorescence intensity (a.u.).

**Q.** Which binding signal does the source give for “TAATTAATTGATTAATGACTAAACTTGGCCATCAACCGCTCGGAGTCACCTAGTGCAG” here?
**A.** Its binding signal is 64800 fluorescence intensity (a.u.).

**Q.** How did the binding signal turn out when “TTGTAATGGTGAAATCATGTTCAGTTTATTGTCGTACAAACGGAGTCACCTAGTGCAG” was run?
**A.** Its binding signal is 3710 fluorescence intensity (a.u.).

**Q.** “GCAAATGGATTGTACAACTATGGAAGGGGCAGGTTCGAGGCGGAGTCACCTAGTGCAG” was tested. Which binding signal did it give?
**A.** The binding signal was 5170 fluorescence intensity (a.u.).

**Q.** For “GTTTAATTAAAATCCACCAACAATGACAATTTAATAGGTGCGGAGTCACCTAGTGCAG”, which binding signal is on record?
**A.** The binding signal was 32300 fluorescence intensity (a.u.).

**Q.** For “CACTTAACTGAACACTTACTTCTCGGTGACAAGTGAAATGCGGAGTCACCTAGTGCAG”, which binding signal is on record?
**A.** The binding signal was 10800 fluorescence intensity (a.u.).

**Q.** Which binding signal does the source give for “TAACTAATTACCAAACAGATCGTACCCCACCATAAGAATCCGGAGTCACCTAGTGCAG” here?
**A.** Its binding signal is 29200 fluorescence intensity (a.u.).

**Q.** Which binding signal does the source give for “ACAGTGTAATTACACTATGATTGTACTGTAATTACATTTGCGGAGTCACCTAGTGCAG” here?
**A.** The binding signal was 44000 fluorescence intensity (a.u.).

**Q.** How did the binding signal turn out when “AAATGATTTGATCTAAATTGATAAGTTACTGAGGAGTGCGCGGAGTCACCTAGTGCAG” was run?
**A.** Its binding signal is 64800 fluorescence intensity (a.u.).

**Q.** Which binding signal does the source give for “AGTAATTATTAATTATTTTCCTATCATTTGATTTATTGTTCGGAGTCACCTAGTGCAG” here?
**A.** Its binding signal is 35700 fluorescence intensity (a.u.).

**Q.** “GTAATTATAATAATGAGTTACTGATCGAGAGGAGGAGAGGCGGAGTCACCTAGTGCAG” was tested. Which binding signal did it give?
**A.** Its binding signal is 7580 fluorescence intensity (a.u.).

**Q.** How did the binding signal turn out when “AAACTTTAATTTATCAACCATAAAAGAAACAATTAGAAGGCGGAGTCACCTAGTGCAG” was run?
**A.** The binding signal was 6940 fluorescence intensity (a.u.).

**Q.** How did the binding signal turn out when “CTAATTGGCAAATTAAACAAAGAAGAAGAGGAAAGGAAGGCGGAGTCACCTAGTGCAG” was run?
**A.** Its binding signal is 44700 fluorescence intensity (a.u.).

**Q.** For “TTTGATTAATTCAGTGCTTCCTTCCCGTTACATTACACTGCGGAGTCACCTAGTGCAG”, which binding signal is on record?
**A.** The binding signal was 54000 fluorescence intensity (a.u.).

**Q.** How did the binding signal turn out when “TAAACTGATATAAGTGCCTAAATTTGGATTGAGGGTGGTGCGGAGTCACCTAGTGCAG” was run?
**A.** The binding signal was 8300 fluorescence intensity (a.u.).

**Q.** With “GATTTAATGGATCACCTGCTATTACAGATTCCTTCAGTTGCGGAGTCACCTAGTGCAG” as the sequence, how does the binding signal read?
**A.** The binding signal was 4210 fluorescence intensity (a.u.).

**Q.** How did the binding signal turn out when “TAACTAATTATTAATTGTTTTCCTATCATTTGATTCATTGCGGAGTCACCTAGTGCAG” was run?
**A.** Its binding signal is 53200 fluorescence intensity (a.u.).

**Q.** For “GCTAATTAACTGTGATTGCAAGAAGGAAAACCATAGAAGGCGGAGTCACCTAGTGCAG”, which binding signal is on record?
**A.** Its binding signal is 53800 fluorescence intensity (a.u.).

**Q.** Which binding signal does the source give for “TAAGTAATTATTAATTCTTTTCCTATCATTTGATTTATTGCGGAGTCACCTAGTGCAG” here?
**A.** The binding signal was 11700 fluorescence intensity (a.u.).

**Q.** For “CTCTAATGAATGTGCATGTTATGTTTCCAAATCTCACTAGCGGAGTCACCTAGTGCAG”, which binding signal is on record?
**A.** The binding signal was 3850 fluorescence intensity (a.u.).

**Q.** Which binding signal does the source give for “TCTCATACAATCAACAACCTTAAACACATCAGCTCTAGTACGGAGTCACCTAGTGCAG” here?
**A.** Its binding signal is 4160 fluorescence intensity (a.u.).

**Q.** Which binding signal does the source give for “CTTCTGATAACAACTGATTAGAAACTATGTTAATTTGATGCGGAGTCACCTAGTGCAG” here?
**A.** Its binding signal is 31100 fluorescence intensity (a.u.).

**Q.** How did the binding signal turn out when “TACTCTTAGATTGAACAGGCTTCTGGCTCAAAACTTTTGACGGAGTCACCTAGTGCAG” was run?
**A.** The binding signal was 8550 fluorescence intensity (a.u.).

**Q.** With “ATTAATTATTTATTTCTTATATTACAGATTTTCAGTATATCGGAGTCACCTAGTGCAG” as the sequence, how does the binding signal read?
**A.** Its binding signal is 18600 fluorescence intensity (a.u.).

**Q.** With “TATAACTAATTATTTAATCGTTAATAAGCTGTTCCGCTAACGGAGTCACCTAGTGCAG” as the sequence, how does the binding signal read?
**A.** The binding signal was 25600 fluorescence intensity (a.u.).

**Q.** With “ACTGCTAATTAACCCTCTATAAATGCATGCCTCTCACCACCGGAGTCACCTAGTGCAG” as the sequence, how does the binding signal read?
**A.** The binding signal was 30400 fluorescence intensity (a.u.).

**Q.** “TTTAACATTTCCCCTTATAATTTTACCAAATCACTATGTTCGGAGTCACCTAGTGCAG” was tested. Which binding signal did it give?
**A.** Its binding signal is 4600 fluorescence intensity (a.u.).
